Data from PubChem BioAssay AID540362 (National Center for Advancing Translational Sciences (NCATS), 2011).
Inconclusive results are not listed. Activity calls are given as the source filed them. The call rests on the fitted dose curve; in most records, active means well fitted cell-killing curve with a large enough effect; inconclusive means small, poorly fitted or top-dose-only effect; inactive means flat fitted curve, though single readings scatter.

Assay: PC3M Cytotoxicity Assay for Compounds that Inhibit the Perinuclear Compartment
Settings: PC3M-GFP viability, ATPLite luminescence, 24 h
Excerpt: The perinucleolar compartment (PNC) is a non-membrane-bound nuclear subdomain that is associated with but structurally distinct from the nucleolus. The PNC is a heritable trait, in which the number of PNCs per cell in daughter cells often mimics that of their mother cells. The PNC is heterogeneous in shape, is stable through interphase, disassembles during mitosis, and reassembles in early G1. The PNC is concentrated with newly synthesized RNA polymerase III (pol III) RNAs (MRP RNA, RNAse P H1 RNA, hY RNAs[hY1, 2, 5], Alu RNA, and SRP [7SL] RNA) and RNA binding proteins (nucleolin, PTB, CUG-BP, KSRP, Raver1, Raver2, and Rod). […] Extensive in vitro studies have shown that the PNC is unique to tumor cells and preferentially forms in tumor cells derived from solid tissues. Examination of cancer cell lines from various origins and malignant capacities has shown that PNC prevalence correlates with the malignancy of tumors and has the potential to be developed as a pan-cancer prognostic marker. […] Although the PNC is associated with a DNA locus and a handful of components have been identified, much remains to be investigated regarding the structure and function of the PNC and its mechanistic link to cancer. We have previously shown that PNC prevalence reduction is a valid strategy to identify compounds that can be used to study the structure and function of the PNC. It is necessary, however, to create a screening platform that is able to test a large number of compounds in an automated fashion. Here we report the development and robustness of an automated whole-cell phenotypic image-based screening assay that is capable of identifying such compounds. We conducted a followup assay to measure the effect of the lead candidates on cell health by measuring ATP levels (ATPLite). The highly metastatic PC3M-GFP reporter cell line was used in this study. NIH Chemical Genomics Center [NCGC] NIH Molecular Libraries Probe Centers Network [MLPCN] MLPCN Grant: MH082371-01A2 Assay Submitter (PI): Sui Huang, Northwestern University, Feinberg School of Medicine, Cell and Molecular Biology, Chicago, Illinois.
1. Cells at a density of 75-90% confluency in T175 flasks were harvested using 7 ml TrypLE Express cell dissociation reagent. After dissociation (5 minutes room temperature incubation) 10 ml of complete media was added to the TrypLE/cell suspension. The liquid was transferred to a 50 ml Conical tube and cells were pelleted at 1000 RPM for 5 min. Supernatant was removed and cells were resuspended to a final density of 150-200 cells/ul in complete media. 2. Cells were plated in 5 ul volume (2000 cells/well) into 1536 well White solid bottom plates and allowed to recover and adhere at 37 C in a humidified 5% CO2 incubator for 4 hours. 3. After 4 hour incubation, compound libraries (23 nl of […] in columns 5-48) were transferred to the plates in duplicate using a 1536 well pintool. Camptothecin positive control (59 uM final) was added to column 2 and 1:3 dilutions of camptothecin was added to column 3. DMSO negative controls were present in columns 1 and 4. 4. After a 24 hour incubation in the 37 C incubator, all wells were treated with 3 ul of ATPLite reagent using a multidrop combi dispenser (ThermoFisher). Bubbles that formed during dispensing were removed by spinning the plates for 1 minutre at 1500 RPM on a table top centrifuge. 5. Luminescencent signal was detected on a Viewlux CCD based imager (PerkinElmer) with a clear filter and a 30 second integration time. The PC3M cell line stably expressing the PTB-GFP was provided by Sui Huang of Northwestern University. The media and cell culture reagents were purchased from Invitrogen (Carlsbad, CA), ATPLite came from PerkinElmer.
In the case of `N=c1c2c(-c3ccccc3)c(-c3ccccc3)n(Cc3ccco3)c2ncn1Cc1ccccc1`, the Potency was 19.9 µM (active).
With `N=c1c2c(-c3ccccc3)c(-c3ccccc3)n(Cc3ccco3)c2ncn1Cc1ccco1` the Potency was 19.9 µM (active).
For `CC(C)Cn1cnc2c(c(-c3ccccc3)c(-c3ccccc3)n2Cc2ccco2)c1=N`, the Potency was 19.9 µM (active).
In the case of `N=c1c2c(-c3ccccc3)c(-c3ccccc3)n(Cc3ccccc3)c2ncn1CCCn1ccnc1`, the Potency was 19.9 µM (active).
For `N=c1c2c(-c3ccccc3)c(-c3ccccc3)n(Cc3ccco3)c2ncn1CCCn1ccnc1`, the Potency was 25 µM (active).
In the case of `N=c1c2c(-c3ccccc3)c(-c3ccccc3)n(Cc3ccco3)c2ncn1CCO`, the Potency was 19.9 µM (active).
